JMJD2E inh: qHTS Assay for Inhibitors of Human Jumonji Domain Containing 2E (JMJD2E) | 230,000 tested, 1.6% active | Lysine-specific demethylase 4E (Homo sapiens), B2RXH2 | Potency, µM (doses to about 57.1 µM), for inactives: top-dose activity change, negative = inhibition, usual class: inhibitors | AID 2147, 2009 | JMJD2E catalytic domain, FDH-coupled NADH fluorescence (FDH is formaldehyde dehydrogenase);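 also: potency is read from the fitted curve at half-maximal effect; 0% = wells with enzyme and -100% = buffer wells without enzyme; nearly all actives have a fitted effect of over 50% in size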
Target sequence (B2RXH2 1-337 limits assumed): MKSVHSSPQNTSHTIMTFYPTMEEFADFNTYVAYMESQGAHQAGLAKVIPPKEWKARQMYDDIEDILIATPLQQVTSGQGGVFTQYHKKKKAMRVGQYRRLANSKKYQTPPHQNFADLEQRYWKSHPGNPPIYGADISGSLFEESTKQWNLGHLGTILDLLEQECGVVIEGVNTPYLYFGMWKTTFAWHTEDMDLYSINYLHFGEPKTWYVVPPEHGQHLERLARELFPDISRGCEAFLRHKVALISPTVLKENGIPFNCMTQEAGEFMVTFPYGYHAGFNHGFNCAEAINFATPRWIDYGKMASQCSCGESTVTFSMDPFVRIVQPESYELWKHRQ
miR-21 act: qHTS Assay for Modulators of miRNAs and/orActivators of miR-21; 340,000 tested, under 10 active; HeLa miR-21 FLuc reporter, luciferase, 48 h; AID 2288, 2010; Potency, µM (doses to about 38.3 µM), inactives show at the top dose activity change, positive = activation, actives largely listed as activators;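 also: % of control where 0% means no effect; miR-21 action dims this reporter so a rising signal means less miR-21 action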
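HeLa miR-21-FLuc reporter line, endogenous miR-21; 2000 cells/well in DMEM/10% FBS; compound titration up to ~40uM final, 48 h, 37 degree Celsius; luciferase detection reagent, 15 min lysis, CCD luminescence.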
Lamin A splicing: qHTS Assay for Modulators of Lamin A Splicing | HeLa LMNA splicing GFP/RFP minigene ratio, 48 h | AID 1487, 2009 | Potency, µM (top dose mostly 46.1 µM), inactives show at the highest dose ratio change, negative = inhibition, actives largely listed as inhibitors | 200,000 tested, 0.01% active; active = well fitted inhibition curve with a large enough effect in the signal ratio, with a control signal flat, not every such curve was filed as active; inconclusive = small, poorly fitted or top-dose-only effect, or effect the other way, or a change in a side signal; the % refers to the signal ratio; also: potency is read from the fitted curve at half-maximal effect; % is scaled to controls: 0 for no effect and ±100 for the full control effect
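S3 HeLa stable clones carrying a lamin A-EGFP splicing minigene plus DsRed2 were seeded at 600 cells/well in Opti-MEM with 2% FBS, pin-dosed and incubated 48 h at 37°C. Acumen cytometry (488 nm) gave the GFP/RFP total-intensity ratio.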
ALDH1A1 inh: qHTS Assay for Inhibitors of Aldehyde Dehydrogenase 1 (ALDH1A1); AID 1030, 2008; 220,000 tested, 7.3% active; Purified ALDH1A1, NADH fluorescence, propionaldehyde substrate; Aldehyde dehydrogenase 1A1 (Homo sapiens), P00352; Potency, µM (top dose mostly 75.3 µM), for inactives: at the top dose activity, negative = inhibition, most hits filed as inhibitors; active = well fitted inhibition curve with a large enough effect, not every such curve was filed as active; inconclusive = small, poorly fitted or top-dose-only effect, or another doubt; inactive = no such curve, though single readings can be large or run the other way;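 also: potency is read from the fitted curve at half-maximal effect; plate controls were no enzyme wells and a reference inhibitor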
G9a inh: qHTS Assay for Inhibitors of Histone Lysine Methyltransferase G9a; Histone-lysine N-methyltransferase EHMT2 (Homo sapiens), Q96KQ7; G9a H3K9 monomethylation, AlphaScreen, 2 h; Potency, µM (highest dose often 102 µM), for the others: top-dose activity, negative = inhibition, most hits filed as inhibitors; 350,000 tested, 8.8% active; AID 504332, 2011; also: potency is read from the fitted curve at half-maximal effect; % is scaled to controls: 0 for no effect and ±100 for the full control effect; nearly all actives have a fitted effect of over 75% in size
Target sequence (Q96KQ7 913-1193 limits assumed): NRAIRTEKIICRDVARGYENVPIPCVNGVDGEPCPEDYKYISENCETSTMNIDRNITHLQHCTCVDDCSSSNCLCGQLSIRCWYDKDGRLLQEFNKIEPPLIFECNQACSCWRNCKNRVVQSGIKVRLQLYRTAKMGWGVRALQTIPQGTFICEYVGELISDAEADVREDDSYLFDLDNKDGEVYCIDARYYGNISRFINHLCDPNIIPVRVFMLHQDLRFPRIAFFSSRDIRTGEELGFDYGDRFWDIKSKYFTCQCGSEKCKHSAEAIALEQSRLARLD
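Enzyme 20 nM + cpd, 15 min RT; add b-H3K9 pep 500 nM / SAM 20 uM; 2 h RT; anti-H3K9me1 Ab 0.5 ug/mL + SA donor / anti-rabbit acceptor beads 20 ug/mL each, 10 min; AlphaScreen read.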
Sfp inh: qHTS Assay for Inhibitors of Bacillus subtilis Sfp phosphopantetheinyl transferase (PPTase). 4'-phosphopantetheinyl transferase ffp (Bacillus subtilis), Q9F4F7. Biochemical Sfp PPTase activity, qHTS. Potency, µM, for the others: largest response in the series, negative = inhibition, most hits filed as inhibitors. 310,000 tested, 3.5% active. AID 1490, 2009;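 also: the enzyme is Sfp with the accession as filed and its product quenches rhodamine fluorescence; potency is read from the fitted curve at half-maximal effect; 0% = enzyme reaction without inhibitor and -100% = no enzyme wells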
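Compounds were incubated with enzyme (final 15 nM) for 15 min at room temperature before substrate addition started the reaction. Fluorescence at 525 nm excitation, 598 nm emission was recorded immediately and after 30 minutes.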
Active calls of the source: *; ? = inconclusive; . = not tested or not shown; [ ] = remark or other dose. An excerpt weighted towards active compounds, which were near 13% of everything screened. Unless noted, calls follow the shape of the dose curve; as a rule, active = well fitted curve in the direction sought with a large enough effect; inconclusive = small, poorly fitted or top-dose-only effect, or another doubt; inactive = no such curve, though single readings can be large; an effect the other way counts as inactive or inconclusive.

SMILES	JMJD2E inh	miR-21 act	Lamin A splicing	ALDH1A1 inh	G9a inh	Sfp inh
COC(=O)C(=O)C/C(=N/Nc1ncnc2ccccc12)c1ccc(Cl)cc1	.	-34.6%	.	.	12.2%	10.4%
C#CCOCCOCCOCCNc1nc(N2CCN(C(=O)Cn3cc(CCCN=C(N)N)nn3)CC2)nc(N2CCN(C(=O)[C@H](CCCCN)n3cc(CC(C)O)nn3)CC2)n1 (stereo partly drawn)	.	.	.	.	16.4%[2.33 µM]	.
COc1ccc(NC(C)=O)cc1S(=O)(=O)Nc1ccc(OCc2ccccc2)cc1	.	-1.4%	.	.	44.7µM*	-12.4%
Cc1cc(N2CCC(C(=O)N3CCN(c4cccc(C)c4C)CC3)CC2)n2ncnc2n1	-13.1%	0.1%	?	3.98µM*	-32.5%	-6.9%
CSc1ccc(CNc2ccc(C)c(C)c2)cc1	-2.5%	-40.9%	-12.0%	-0.3%	89.1µM*	?
FC(F)(F)c1cccc(N2CCC(N=CN3CCCCCC3)=N2)c1	-3.8%	-37.6%	.	3.6%	39.8µM*	0.7%
OC(c1nc2ccccc2[nH]1)C(O)c1nc2ccccc2[nH]1 (stereo not drawn)	.	-15.2%	.	.	-4.5%[0.501 µM]	6.6%
Cc1cc(-c2csc(NC(=O)c3cccc(S(=O)(=O)N(C)C)c3)n2)c(C)n1-c1ccccc1	12.6µM*	-15.4%	?	?	-13.0%[59 µM]	-3.1%
Cc1cccc(C)c1NC(=O)CNC(=O)c1cncc(Br)c1	.	-2.3%	.	.	-3.1%	0.1%
COc1ccc(-n2nc(C(=O)NCC(=O)NCc3ccccc3OC)c3ccccc3c2=O)c(OC)c1	?	0.8%	1.8%[9.22 µM]	1.3%	?	7.8%
C#CCOCCOCCOCCNc1nc(N2CCN(C(=O)Cn3cc(CCCN=C(N)N)nn3)CC2)nc(N2CCN(C(=O)[C@H](C(C)C)n3cc(CCO)nn3)CC2)n1	-1.8%	-3.9%	3.0%	12.4%	50.1µM*	10.8%
CC(=O)N/N=C/c1ccc([N+](=O)[O-])o1	.	.	.	.	-15.8%[12.7 µM]	2.5%
O=C(Nc1nnc(SCC(=O)N2CCOCC2)s1)c1ccccc1Cl	2.7%	-10.3%	-2.7%	22.4µM*	-24.2%[59 µM]	16.3%
CCCCCCn1cnc2c(c1=O)c1nc3ccccc3nc1n2/N=C/c1ccco1	?	-9.0%	2.5%	25.1µM*	?	?
CCCCOC(=O)c1ccc(NC(=O)c2cc3c(=O)n4cccc(C)c4nc3n2C)cc1	.	-24.0%	-15.0%[46 µM]	.	-32.7%[59 µM]	.
COc1ccc(-c2nc(SCC(=O)NCc3ccccc3Cl)n[nH]2)cc1	.	16.3%	-28.7%[46 µM]	.	31.3%[59 µM]	.
CCCCCCCC[n+]1c(C)n(-c2ccccc2)c2ccc(NC(C)=O)cc21	?	?	-21.6%[46 µM]	-2.2%	39.8µM*	-12.2%
CN(CC(=O)Nc1cccc(F)c1)C(=O)c1ccc(-c2ccc(Cl)cc2)o1	.	-9.3%	.	.	35.5µM*	?
O=[N+]([O-])c1ccc(N/N=C/c2sc(N3CCOCC3)nc2-c2ccccc2)c(S(=O)(=O)Nc2ccc(Cl)cc2)c1	-0.7%	-0.3%	?	-3.9%	39.8µM*	-14.0%
CCCS(=O)(=O)Nc1c(C(=O)O)[nH]c2ccc(OC)cc12	?	-0.5%	.	.	-7.3%[59 µM]	5.8%
CCOC(=O)c1cnc(-n2[nH]c(C)cc2=O)[nH]c1=O	?	-0.1%	.	5.0%	?	12.2%
Cc1onc(NC(=O)c2ccc(Cl)cc2Cl)c1Br	3.3%	-40.3%	.	?	17.8µM*	1.6%
CCCSc1nc(NCc2ccco2)c2c3c(sc2n1)COC(C)(C)C3	-27.3%	-23.8%	9.1%	?	12.0%[12.7 µM]	-26.8%
CCOc1nc2cccc(C(=O)O)c2n1Cc1ccc(-c2ccccc2-c2nn[nH]n2)cc1	.	.	.	.	-4.7%[12.7 µM]	5.2%
CCCCC1CCc2[nH]nc(C(=O)O)c2C1 (stereo not drawn)	.	.	.	.	15.7%[2.33 µM]	.
SMILES	JMJD2E inh	miR-21 act	Lamin A splicing	ALDH1A1 inh	G9a inh	Sfp inh
CCN1C(=O)[C@H]2[C@@H](c3ccc(OC)cc3)N3C(=O)CN(CCOC)C(=O)[C@@]3(Cc3ccccc3)[C@H]2C1=O	.	0.2%	.	.	11.7%	18.4%
Oc1ccccc1C=NC1=NN(c2cccc(C(F)(F)F)c2)CC1	-9.5%	-11.1%	?	22.4µM*	1µM*	-15.2%
CCOc1cc(S(=O)(=O)NCc2ccccc2)ccc1Br	-15.2%	-10.3%	?	-4.6%	6.0%	3.6%
Cn1c(=O)c2c(nc(N3CCc4ccccc4C3)n2C)n(C)c1=O	-1.5%	-4.9%	.	?	.	-8.0%
CCN(CC)S(=O)(=O)c1ccc2c(c1)N(CC(=O)N1CCN(c3ccc(Cl)cc3)CC1)C(=O)CO2	.	0.6%	7.0%[46 µM]	.	6.5%[59 µM]	.
CC(=O)O[C@H]1[C@H](C)OC=C[C@@H]1OC(C)=O	.	0.4%	.	.	-12.6%	19.2%
Cc1ccc(S(=O)(=O)c2ccc(C)cc2)cc1	-11.5%	-0.5%	9.6%	13.4%	27.9%[59 µM]	-3.5%
COc1ccc(N2C(=O)[C@@H]3[C@H](C2=O)[C@H]2c4ccccc4C=CN2[C@@H]3C(C)=O)cc1	?	-2.8%	-6.0%	31.6µM*	8.91µM*	-16.2%
Cc1c(C(=O)Nc2ccc(F)cc2)oc2ccc(S(=O)(=O)N3CCCCCC3)cc12	.	26.5%	7.9%[46 µM]	.	?	.
Fc1ccc2c(c1)C(c1ccc(N3CCOCC3)cc1)=NNC(c1cccs1)=N2	0.6%	3.8%	-16.5%	6.6%	20µM*	9.5%
O=C1c2ccccc2C(=O)C12OC2c1ccc(Cl)cc1Cl (stereo not drawn)	-25.4%	-4.5%	7.9%	25.1µM*	?	-12.6%
COc1ccc(Cl)cc1N(CC(=O)Nc1ccc2c(c1)OCO2)S(C)(=O)=O	0.3%	-0.7%	-3.1%	9.2%	50.1µM*	4.8%
CN(C)c1ccc(O)c2c1C[C@H]1C[C@H]3[C@@H](N(C)C)C(=O)C(C(N)=O)=C(O)[C@]3(O)C(=O)C1=C2O	?	.	9.3%	-6.1%[20.9 µM]	8.91µM*	14.2%
Cc1cccc(CN2CCC(CNC(=O)Cn3ncc4c([nH]c5ccc(C)cc54)c3=O)CC2)c1	.	-0.4%	-4.9%[46 µM]	.	-18.0%[59 µM]	.
Cc1ccc(CNC(=O)COc2ccc(C)nc2[N+](=O)[O-])cc1	-7.3%	-13.6%	-2.9%	-5.2%	-7.0%[59 µM]	-13.2%
Cc1cccc(-c2cc(C(=O)O)c3c(-c4ccc(F)cc4)[nH]nc3n2)c1	.	-20.4%	-13.6%[46 µM]	.	-34.2%[59 µM]	.
Cc1cc(C)cc(NC(=O)C(NS(=O)(=O)c2cccc3nsnc23)c2ccccc2)c1 (stereo not drawn)	.	-0.9%	.	.	-4.7%[59 µM]	.
COc1cccc(CNC(=O)c2cnc(N3CCCC3)nc2C)c1	.	1.7%	17.9%[46 µM]	.	15.9%[59 µM]	.
COc1ccc(S(=O)(=O)NCCC(=O)N2CCCN(C)CC2)cc1	.	.	.	.	16.6%[12.7 µM]	.
CCn1nc(C)cc1C(=O)N1CCCC(Nc2ccc(C(C)C)cc2)C1 (stereo not drawn)	.	0.2%	.	.	50.1µM*	4.7%
CN(c1cccc(NS(=O)(=O)c2cccs2)c1)S(C)(=O)=O	-4.7%	-1.5%	17.6%	20µM*	-42.3%[12.7 µM]	16.4%
C#CCOCCOCCOCCNc1nc(N2CCN(C(=O)Cn3cc(CCCCN)nn3)CC2)nc(N2CCN(C(=O)[C@H]([C@@H](C)CC)n3cc(CCCN=C(N)N)nn3)CC2)n1	.	.	.	.	-3.9%[2.33 µM]	.
COc1cccc([C@H]2Nc3ccc(S(=O)(=O)Nc4cc(C)ccc4C)cc3[C@H]3C=CC[C@H]32)c1	.	3.6%	.	.	12.6µM*	.
Nc1nc2ccccc2[nH]1	.	4.3%	.	20µM*	-2.7%	4.5%

Screening data (PubChem)
